These results are taken from publication PMC9574860, “Chemical Toolkit for PARK7: Potent, Selective, and High-Throughput” (Journal of Medicinal Chemistry, 2022).

About 400 (5.1%) of roughly 7,900 compounds showed an effect of 50% or more. The sample as a whole holds a higher share of strong results than the screen did.

Parkinson's disease protein 7 (PARK7/DJ1), sequence (Q99497 whole entry, looked up, the tested form may be a part): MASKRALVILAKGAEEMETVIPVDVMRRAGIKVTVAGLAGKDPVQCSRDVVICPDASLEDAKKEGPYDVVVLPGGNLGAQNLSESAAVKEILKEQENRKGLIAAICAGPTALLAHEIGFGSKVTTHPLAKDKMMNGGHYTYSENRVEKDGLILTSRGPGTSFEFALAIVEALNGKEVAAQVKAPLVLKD

This assay concerns the target Parkinson's disease protein 7 (PARK7/DJ1) (human, UniProt Q99497). Briefly: primary screen, percent inhibition; read as competition with a fluorescent probe by fluorescence polarization; higher = more effect of the substance. Particulars: 100 µM. In outline: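 Fluorescence-polarization probe displacement (JYQ-107, 20 nM final, 2 h) after 2 h preincubation of PARK7 (0.2 μM final) with each fragment at 100 μM final. Read-out ex/em 480/520 nm; remaining activity derived from FP signal loss relative to reference controls.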
On to `O=C(CCl)NCC1Cc2ccccc2O1` (stereo not shown), for which the Inhibition % stood at 26.5%.
For the molecule `CC(=O)Nc1nn(C)cc1S(=O)(=O)F`, the Inhibition % turned out to be 14.8%.
The result for `O=C(O)c1ccc(CCCl)cc1` reads 8.12%; that for `COc1ccc2[nH]c(C)c(C(=O)CCl)c2c1`, 4.84%.
The figure for `O=C(CC1SC(=O)NC1=O)Nc1ccc(Cl)cc1` (stereo not shown) is 95.7%; for `O=C(CN1CCSC1=O)N1CCN(c2ccccc2)CC1` it is 5.93%; for `N#Cc1ncccc1O` it is 23.2%.
The figure for `CC(C)N(C)C(=O)CCc1ccc(S(=O)(=O)F)cc1` is 4.68%.
`CN(Cc1ccc(N(C)C)cc1)C(=O)CCl.Cl`: the Inhibition % worked out at 71.3%.
As for `C=CC(=O)NC1(c2ccc(C(F)(F)F)cc2)CC1`, the Inhibition % amounted to 6.09%.
With `COc1cc(C)c(C(C)NC(=O)CCl)cc1OC` (stereo not shown), the Inhibition % amounted to 3.84%.
The result for `CC1(C)OB(c2ccc(C3CCC(=O)N3)cc2)OC1(C)C` (stereo not shown) reads 6.79%; that for `COc1cccc(CNC(=O)n2ccnc2)c1`, 95.1%; that for `O=C(CCl)NCc1ccc(C(=O)N2CCOCC2)cc1`, 19.5%.
Turning to `COc1cc(F)ccc1N1CCN(C2CCOC2=O)CC1` (stereo not shown), the Inhibition % is given as 7.6%.
The figure for `Cc1csc(C(C#N)=Cc2cnn(C)c2)n1` is 11.9%.
The figure for `Cc1ccn(S(=O)(=O)c2ccc(F)c(C)c2)n1` is 6.8%.
The figure for `NC(=O)c1cc(-c2ccccc2)sc1NC(=O)CCl` is 79.3%; for `CCn1cc(CCCl)cn1` it is 5.4%; for `CN(Cc1ccc(F)cc1)C(=O)CCl` it is 39.9%.
As for `CCOC(=O)c1ccc(NC(=O)CCl)cc1`, the Inhibition % amounted to 56.5%.
The figure for `CCN1CCN(c2ccc(NC(=O)CCl)cc2)CC1.Cl` is 37.8%.
The result for `O=C(O)c1cccnc1S` reads 5.3%; that for `Cc1cc(F)ccc1OS(=O)(=O)c1cnn(C)c1`, 9.05%; that for `CCC(C)c1ccc(-c2csc(NC(=O)CCl)n2)cc1` (stereo not shown), 8.03%.
The figure for `C=CC(=O)N1CCN(c2ccc(C)o2)C(=O)C1` is 5.39%; for `COc1cc2c(cc1NC(=O)CCl)oc1ccccc12` it is 4.67%; for `CN(c1ccc(C(=O)CCl)cc1)S(C)(=O)=O` it is 94.3%.
Molecule `Cc1cnc(S(=O)(=O)F)nc1` had an Inhibition % of 33.7%.
Turning to `O=C(N1CCc2[nH]c3ccc(F)cc3c2C1)n1ccnc1`, the Inhibition % amounted to 36.3%.
The result for `C=CC(=O)NC1CCCc2c1cnn2C` (stereo not shown) reads 6.84%; that for `C=CC(=O)N(Cc1cccc(C)n1)Cc1cccc(C)n1.O=C(O)C(F)(F)F`, 8%; that for `O=C(c1ccccc1)N1CCCC(S(=O)(=O)F)C1` (stereo not shown), 32.4%.
The figure for `CCN(Cc1ccc2c(c1)OCO2)C(=O)CCl` is 9.14%; for `COc1ccccc1CNC(=O)n1ccnc1` it is 5.2%; for `CC1(C)OB(c2cccc(-n3ccnn3)c2)OC1(C)C` it is 6.79%.
The figure for `N#Cc1cc(C(=O)O)ccn1` is 4.99%.
Regarding `N#Cc1cccc(NC[C@H]2CCO[C@@H]2c2ccccc2)n1`, the Inhibition % is 3%.
`CCn1c(C)cc(C(=O)CCl)c1C`: the Inhibition % was 56%.
The result for `O=C(Cc1ccc(S(=O)(=O)F)cc1)NC1CCCC1` reads 2.81%; that for `N#Cc1cc(C(=O)NCC2CCc3nccn3C2)c[nH]1` (stereo not shown), 16.5%; that for `Cc1c(NC(=O)CCl)cccc1[N+](=O)[O-]`, 8.38%.
The result for `NS(=O)(=O)c1cccc(NC(=O)Oc2ccccc2)c1` reads 4.87%.
The figure for `N#Cc1nnc2ccccc2c1N` is 1.29%.
Consider `COc1ccc(S(=O)(=O)F)cc1O`, for which the Inhibition % is 54%.
The figure for `Cc1cc(-n2c(C)cc(C(=O)CCl)c2C)no1` is 7.75%.
The figure for `NC(=O)c1ccccc1NC(=O)CCl` is 0.06%; for `O=C(Nc1cccc(S(=O)(=O)F)c1)C1(CF)CCC1` it is 95.8%.
The figure for `C=CC(=O)N1CCCN(c2ccccn2)CC1` is 12.3%.
For `N#Cc1cc(Cl)ccn1`, the Inhibition % amounted to 52.6%.
The figure for `CC1(C(=O)Nc2cccc(S(=O)(=O)F)c2)CCOCC1` is 83.4%; for `C=CC(=O)N1CCN(c2ccccc2F)CC1` it is 7.53%; for `C=CC(=O)Nc1cccc(C(=O)O)c1` it is 4.88%.
The result for `Cc1csc2ccc(B(O)O)cc12` reads 5.69%; that for `N#CCCN(C(=O)CCl)c1cccc(Cl)c1`, 29.3%; that for `CN(Cc1ccc(Cl)cc1)C(=O)CCl`, 48.5%.
The molecule `C=CC(=O)N1C[C@H](F)C[C@H]1C(=O)N1CCOCC1` showed an Inhibition % of 10.5%.
The result for `Cc1cccc(OCCNC(=O)n2ccnc2)c1` reads 92.6%; that for `O=S(=O)(F)CCn1nnc(-c2ccccc2)n1`, 35.7%.
The result for `C=CC(=O)NC1COc2c(C)cccc2C1` (stereo not shown) reads 10.9%; that for `C=CC(=O)NC1CC(C(C)(C)C)C1` (stereo not shown), 14%.
The figure for `Cc1c(C#N)c(NC(=O)CCl)n(-c2ccc(F)cc2)c1C` is 1.78%; for `CC1CC(C)CC2(C1)NC(=O)N(CCC1OCCO1)C2=O` (stereo not shown) it is 2.2%; for `Cc1ccc(C)c(Sc2ccc(NC(=O)CCl)cc2)c1` it is 37%.
